Source: PubChem (National Center for Advancing Translational Sciences (NCATS))
Compounds with a hit are over-represented: about 19% of the library has one in this group of screens.
IL-1B inflam inh: qHTS for Inhibitors of Inflammasome Signaling: IL-1-beta AlphaLISA Primary Screen. AID 743279, 2014. activity change, % at 57.5 µM. hit rate 4.7% among 360,000. THP-1 LPS/ATP IL-1B secretion, AlphaLISA, 16 h; stronger effect = lower value; in the data active = activity change below about -50%; inconclusive = mostly about -30% to -49%
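THP-1 cells pretreated 1 hr with compounds (up to 57.5 uM final), then stimulated with LPS (250 ng/mL final) plus ATP (1.25 mM final); secreted IL-1B measured by AlphaLISA after 16 hr, decreased signal indicating inhibition.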
TDP1 inh: qHTS Assay for Inhibitors of Tyrosyl-DNA Phosphodiesterase (TDP1); Tyrosyl-DNA phosphodiesterase 1 (Homo sapiens), Q9NUW8; recombinant TDP1, AlphaScreen DNA substrate cleavage; Potency, µM (doses to about 130 µM), for the others: at the highest dose activity change, negative = inhibition, actives largely listed as inhibitors; hit rate 0.28% among 350,000; note: potency is the fitted concentration of half-maximal effect; nearly all actives have a fitted effect of over 40% in size
Target sequence (Q9NUW8 whole entry, looked up): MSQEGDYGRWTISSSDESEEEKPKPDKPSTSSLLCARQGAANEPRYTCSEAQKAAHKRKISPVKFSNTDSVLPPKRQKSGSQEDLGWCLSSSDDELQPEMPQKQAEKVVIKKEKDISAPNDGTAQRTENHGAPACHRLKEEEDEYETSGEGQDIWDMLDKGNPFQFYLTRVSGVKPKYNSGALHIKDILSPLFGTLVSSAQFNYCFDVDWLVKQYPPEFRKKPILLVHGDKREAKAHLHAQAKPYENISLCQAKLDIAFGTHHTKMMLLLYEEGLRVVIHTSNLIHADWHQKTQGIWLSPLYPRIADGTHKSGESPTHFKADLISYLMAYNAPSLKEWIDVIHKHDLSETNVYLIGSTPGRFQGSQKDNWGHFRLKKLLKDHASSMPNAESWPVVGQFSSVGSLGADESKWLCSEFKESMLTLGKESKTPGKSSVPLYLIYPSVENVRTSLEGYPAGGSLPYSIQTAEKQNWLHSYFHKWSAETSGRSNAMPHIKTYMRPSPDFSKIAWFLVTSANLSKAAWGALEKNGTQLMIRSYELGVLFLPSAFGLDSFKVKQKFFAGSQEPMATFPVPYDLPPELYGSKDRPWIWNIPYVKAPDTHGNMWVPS
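Tdp1 1 nM final; 15 min RT w/ cpd; substrate 15 nM, 5 min; beads 10 ug/ml, 10 min; AlphaScreen read. Neg ctrl: no enzyme.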
DT40 TDP1 no CPT: qHTS for Inhibitors of human tyrosyl-DNA phosphodiesterase 1 (TDP1): qHTS in cells in absence of CPT. Potency, µM (titrated, usually from 46.2 µM), inactives show top-dose activity change, negative = growth inhibition, usual class: inhibitors. DT40 Tdp1-/- hTDP1 cells, no CPT, ATP luminescence, 48 h. hit rate 15% among 420,000. AID 686978, 2013; note: potency is the fitted concentration of half-maximal effect; nearly all actives have a fitted effect of over 55% in size
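Chicken DT40 Tdp1-/- cells stably complemented with human TDP1 were seeded at 400 cells/well with DMSO in place of 20 nM camptothecin. After compound pinning, cells grew at least 48 hr at 37 °C; viability read by CellTiter-Glo luminescence.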
DT40 TDP1 CPT: qHTS for Inhibitors of human tyrosyl-DNA phosphodiesterase 1 (TDP1): qHTS in cells in presence of CPT | Potency, µM (highest dose often 46.2 µM), inactives show at the highest dose activity change, negative = growth inhibition, most hits filed as inhibitors | hit rate 12% among 420,000 | chicken DT40 Tdp1-/-;hTDP1 cells + 20 nM CPT, ATP luminescence, 48 h; note: potency is the fitted concentration of half-maximal effect; nearly all actives have a fitted effect of over 55% in size
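Chicken DT40 Tdp1-/- cells stably complemented with human TDP1 were seeded at 400 cells/well in medium containing 20 nM camptothecin, exposed to pin-transferred compounds, and grown at 37 °C for at least 48 hr. Viability was read as ATP luminescence.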
Giardia killer: Small Molecules that selectively kill Giardia lamblia: qHTS; Giardia lamblia trophozoite viability; hit rate 0.15% among 340,000; activity change, % at 7.66 µM, hits read low; in the data active = activity change below about -80%; inconclusive = between about -30% and that limit;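 note: parasites exposed to compound for two days anaerobically before the ATP read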
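Anaerobic 48 hrs incubation at 37 deg C of 100 trophozoites/well with test compounds; ATPLite 1-Step luminescence, 15-30 min RT, reports cellular ATP as viability.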
ELG1 DNA repair: qHTS screen for small molecules that inhibit ELG1-dependent DNA repair in human embryonic kidney (HEK293T) cells expressing luciferase-tagged ELG1; Potency, µM (series often up to 46.1 µM), without a hit: at the top dose activity change, negative = inhibition, hits mostly inhibitors; hit rate 2.3% among 330,000; AID 504467, 2011; HEK293T ELG1-luciferase reporter, luminescence, 16 h; DNA damage induced by 5-fluorouridine; note: potency is the fitted concentration of half-maximal effect; nearly all actives have a fitted effect of over 55% in size
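Luminescence from the luciferase reporter, measured 30 min after ONE-Glo reagent at room temperature, was the read-out. Beforehand, 2,000 cells per well were exposed for 16 hr at 37 °C to 5-fluorouridine together with compound or vehicle.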
An asterisk follows results filed as active; ? = inconclusive; . = no result given; ! = not confirmed by another sample; [ ] = dose if it differs, or a comment. Unless noted, calls come from the whole dose curve; as a rule, active = well fitted curve in the direction sought with a large enough effect; inconclusive = small, poorly fitted or top-dose-only effect, or another doubt; inactive = no such curve, though single readings can be large; an effect the other way counts as inactive or inconclusive. % is set by controls: 0 for no effect and ±100 for the full control effect.

SMILES	IL-1B inflam inh	TDP1 inh	DT40 TDP1 no CPT	DT40 TDP1 CPT	Giardia killer	ELG1 DNA repair
Cc1cc(SCC#N)n2nc(C)c(-c3ccccc3)c2n1	-60*	11%	-25%	-29%	-18	23µM*
CCOC(=O)c1c(C)c(-c2ccccc2)n(CC(=O)NCc2ccccc2)c1C	.	0%	?	?	.	.
COc1ccc(-c2cc(CNC(=O)CCl)on2)cc1	-92*	3%	?	?	-18	?
O=C(Cc1ccc(-c2ccccc2)cc1)Nc1ccccn1	-69*	-6%[0.0935 µM]	?	1%	-16	?
Cc1ccc(NC(=S)N2CCN(c3ccccn3)CC2)cc1C	-1	3%	-10%	-15%	3	-13%
O=C(ONc1ccc(N=NC(=O)c2ccccc2O)cc1)c1ccccc1	39	8%	6.5µM*	7.3µM*	?	?
CCc1ccc2occ(CC(=O)Nc3c(C(=O)Nc4ccc(OC)cc4)oc4ccccc34)c2c1	.	4%	?	?	.	.
C#Cc1ccc([C@H]2C=C(C(=O)N3CCOCC3)O[C@@H](OCc3ccc(CO)cc3)C2)cc1	3	5%	-22%	-28%	7	-8%
CN(N)C(=S)NCc1ccccc1	17	5%	-8%	-7%	0	-17%
CCOC(=O)c1nn(-c2ccc(C)c(C)c2)c(=O)c(C#N)c1C	0	.	-12%	-11%	-16	-3%
COc1ccc(C(=O)CC(=O)c2ccccc2)cc1	-13	.	?	-17%	13	.
O=C(NCCC1=CCCCC1)c1ccc2c(c1)N(Cc1ccc(F)cc1)C(=O)c1ccccc1S2(=O)=O	.	8%	7.3µM*	21µM*	.	.
O=C(COC(=O)C12CC3CC(CC(C3)C1)C2)Nc1ccccc1F	5	-5%	-28%	-22%	26	?
CN(c1ccccc1)S(=O)(=O)c1cccc(NC(=O)CCNC(=O)c2ccco2)c1	21	.	?	?	.	.
Cc1cc(NCC(=O)Nc2ccc(C)c(S(=O)(=O)N3CCOCC3)c2)ccc1Br	-4	.	18µM*	?	.	.
O=C(C1CCC(Cn2c(=S)[nH]c3ccccc3c2=O)CC1)N1CCN(c2ccccn2)CC1 (centres undefined)	13	-2%	23µM*	?	-1	5.2µM*
COc1cccc(C(=O)Nc2ccc(-c3nnc(-c4ccco4)o3)cc2)c1	-19	0%	10µM*	?	7	-10%
COc1cccc(NC(=O)c2cc3ccccc3o/c2=N\O)c1	?	.	13µM*	15µM*	?	?
COc1ccc(OC)c(S(=O)(=O)Nc2ccc3oc(C)c(C(C)=O)c3c2)c1	22	.	15µM*	16µM*	6	-10%
Cc1nnc(SCC(=O)Nc2nc(-c3ccccc3)cs2)n1N	73	1%	-14%	-7%	13	?
Cc1ccccc1C(=O)N1CCC(C(=O)Nc2ccc(S(=O)(=O)N3CCCC3)cc2)CC1	21	7%	18µM*	?	-4	?
CN1[C@@H]2CC[C@H]1CC(OC(c1ccccc1)c1ccccc1)C2 (some centres undefined)	.	2%	21µM*!	7.5µM*	.	.
COC/C=C/c1cc(F)c(S(=O)(=O)N2CCN(S(=O)(=O)c3ccc4c(c3)OCCO4)CC2)cc1F	.	0%	.	.	.	.
COc1ccc(-n2c(SCC(=O)NCC3CCCO3)nc3ccccc3c2=O)cc1Cl (centres undefined)	-10	.	21µM*	8.2µM*	.	.
COc1cc2c(cc1OC)C(=O)N1[C@H]3c4ccccc4OC[C@@H]3[C@H](c3ccccc3)[C@]1(C)C(=O)N2	?	.	15µM*	?	6	-13%
SMILES	IL-1B inflam inh	TDP1 inh	DT40 TDP1 no CPT	DT40 TDP1 CPT	Giardia killer	ELG1 DNA repair
Nc1ncnc2c1ncn2[C@@H]1O[C@H](C(=O)N[C@H]2c3ccccc3C[C@H]2OC=O)[C@@H](O)[C@H]1O	36	.	-2%	-8%	.	.
c1nc(NCCN2CCOCC2)c2cc(-c3ccc4c(c3)OCO4)ccc2n1	.	9%[56.1 µM]	?	?	.	.
COc1ccc(C[C@@H]2OC3(C=CC(=O)C=C3)O[C@H]2Cc2ccc(OC)cc2)cc1	-77*	.	0.37µM*	0.41µM*	-26	.
Cc1ccc(CNC(=O)COC(=O)c2ccccc2OCC(=O)Nc2ccc(Br)cc2)cc1	.	.	-10%	-29%	.	.
CC(=O)N1CCCc2cc(S(=O)(=O)NCc3cccc(C)c3)ccc21	.	5%	21µM*	?	.	.
O=C(COc1ccc(Br)cc1CO)Nc1ccc(F)cc1	-12	1%	-21%	-13%	-6	-7%
COc1ccccc1N1CCN(C(=O)c2sc3ncnc(N4CCN(c5ccccn5)CC4)c3c2C)CC1	-75*	.	4.6µM*	4.6µM*	-5	18µM*
CN1C(C(=O)c2ccccc2)=C(OC(=O)c2ccc(Br)cc2)c2ccccc2S1(=O)=O	.	3%	21µM*	?	.	.
N#CC1=C(N)Oc2cc3ccccc3cc2C1c1cccs1 (centres undefined)	0	7%	11µM*	11µM*	-6	-16%
COc1cccc(CNC(=O)CCC2CCCN(C(=O)c3ccc(OC)o3)C2)c1 (centres undefined)	0	6%	?	-28%	-3	?
CCC(=O)N1c2ccc(S(=O)(=O)NC3CCCCC3)cc2CC1C (centres undefined)	28	4%	?	21µM*	22	17%
O=C(/C=C/c1ccc2c(c1)OCCCO2)c1ccc2ccccc2c1O	12	12%	12µM*	?	4	?
CCOc1ccc(C(=O)COC(=O)Cn2[nH]c(=O)c3ccccc3c2=O)cc1	8	.	-3%	2%	.	.
Cc1cccc(NC(=O)c2ccc([N+](=O)[O-])s2)n1	12	5%	5.8µM*	8.2µM*	-89*	?
CCCCc1nn2c(=O)cc(COC(=O)c3ccco3)nc2s1	.	8%	-2%	-17%	.	.
CC(C(=O)NCc1ccccc1)n1c(Cc2cc(F)cc(F)c2)nc2ccccc21 (centres undefined)	18	.	?	-109%	.	.
O=C(Nc1ccc2nn(-c3ccccc3)nc2c1)c1cc2ccccc2o1	.	-3%[12.3 µM]	15µM*	?	.	.
